Measurements taken from the supplement of paper PMC13380429.

Tests used:
[1] = tested on: Vero E6 infected with SARS-CoV-2; test: morphology score (similarity to uninfected cells); higher = more like uninfected cells; conditions: 24 h
[2] = tested on: Vero E6 infected with SARS-CoV-2; test: SARS-CoV-2 infection rate relative to infected DMSO; higher = more infection, active = 60 or less; conditions: 24 h

| SMILES | morphology score [1] | SARS-CoV-2 infection rate [2] |
| --- | --- | --- |
| c1ccc(Oc2nc(NC3CCCCC3)c3[nH]cnc3n2)cc1 (0.833333 µM) | 0.191 | 104% (inactive) |
| CC(C)(C)Cn1c(N)nc2ccc(-c3[nH]c(C(C)(C)C)nc3-c3ccc(F)cc3)nc21 (10 µM) | -0.205 | 111% (inactive) |
| CC/C(=C(\c1ccccc1)c1ccc(OCCN(C)C)cc1)c1ccccc1 [tamoxifen] (0.833333 µM) | 0.135 | 95.5% (inactive) |
| CCCCCCCCCCCCCCCC[N+](C)(C)Cc1ccccc1 [benzyldimethylhexadecylammonium] (10 µM) | 0.298 | 80% (inactive) |
| COc1ccc(C2=N[C@@H](c3ccc(Cl)cc3)[C@@H](c3ccc(Cl)cc3)N2C(=O)N2CCNC(=O)C2)c(OC(C)C)c1 [nutlin-3] (0.833333 µM) | 0.101 | 117% (inactive) |
| CC(C)n1nc(-c2ccc3oc(N)nc3c2)c2c(N)ncnc21 (0.833333 µM) | -0.0142 | 102% (inactive) |
| COC(=O)C(Cc1ccc(OCCn2c(=O)sc3cc(C(=O)c4ccccc4)ccc32)cc1)C(=O)OC (10 µM) | 0.318 | 88.5% (inactive) |
| NS(=O)(=O)c1cc(Cl)c(Cl)c(S(N)(=O)=O)c1 [diclofenamide] (10 µM) | 0.298 | 84.5% (inactive) |
| CCOc1ccccc1OCC1CNCCO1 (centres undefined) [viloxazine] (10 µM) | 0.0033 | 112% (inactive) |
| CC=C1C(=O)C[C@H]2[C@@H]3CCC4=CC(=O)CC[C@]4(C)[C@H]3CC[C@]12C (10 µM) | 0.0492 | 91% (inactive) |
| CC(C)NC(=O)COc1cccc(-c2nc(Nc3ccc4[nH]ncc4c3)c3ccccc3n2)c1 (0.833333 µM) | -0.0169 | 106% (inactive) |
| O=C(Nc1ccc(S(=O)(=O)Nc2ccccc2Cl)c(Cl)c1)c1ccccn1 (10 µM) | -0.132 | 114% (inactive) |
| OCCN1CCN(CCCN2c3ccccc3C=Cc3ccccc32)CC1 [opipramol] (10 µM) | 0.237 | 102% (inactive) |
| CC(=O)O[C@H]1C(=O)[C@@]2(C)[C@H]([C@H](OC(=O)c3ccccc3)[C@]3(O)C[C@H](OC(=O)[C@H](O)[C@@H](NC(=O)c4ccccc4)c4ccccc4)C(C)=C1C3(C)C)[C@]1(OC(C)=O)CO[C@@H]1C[C@@H]2O [paclitaxel] (10 µM) | 0.00639 | 108% (inactive) |
| C[C@H]1C[C@@H]2[C@H]([C@@H](O)C[C@@]3(C)[C@H]2CC[C@]3(O)C(=O)COC(=O)CCC(=O)O)[C@@]2(C)C=CC(=O)C=C12 [methylprednisolone-sodium-succinate] (10 µM) | -0.0168 | 102% (inactive) |
| CCCC(=O)Nc1ccc(OCC(O)CNC(C)C)c(C(C)=O)c1 (centres undefined) [acebutolol] (10 µM) | -0.0282 | 113% (inactive) |
| CC(C)(C)c1ccc(S(=O)(=O)NCc2ccc(C(=O)Nc3cccnc3)cc2)cc1 (0.833333 µM) | 0.0631 | 107% (inactive) |
| CC1C=CC=CCCC=CC=CC=CC=CC(OC2OC(C)C(O)C(N)C2O)CC2OC(O)(CC(O)C(O)CCC(O)CC(O)CC(O)CC(=O)OC(C)C(C)C1O)CC(O)C2C(=O)O (centres undefined) [nystatin] (10 µM) | -0.0648 | 116% (inactive) |
| C[C@]12CCC(=O)C=C1CC[C@@H]1[C@@H]2[C@@H](O)C[C@@]2(C)[C@H]1CC[C@]2(O)C(=O)COP(=O)(O)O [hydrocortisone-phosphate] (10 µM) | -0.00553 | 98.5% (inactive) |
| COc1cc(N)c(Cl)cc1C(=O)OCCN1CCCCC1 (10 µM) | 0.128 | 110% (inactive) |
| Cc1ccc(NC(=O)c2cccc(C(C)(C)C#N)c2)cc1Nc1ccc2ncn(C)c(=O)c2c1 (0.833333 µM) | -0.0585 | 93.5% (inactive) |

| SMILES | morphology score [1] | SARS-CoV-2 infection rate [2] |
| --- | --- | --- |
| OC[C@@H](O)[C@@H](O)[C@@H](O)CO [ribitol] (10 µM) | 0.073 | 105% (inactive) |
| C[C@@H]1C[C@H]2[C@@H]3CCC4=CC(=O)C=C[C@]4(C)[C@@]3(F)[C@@H](O)C[C@]2(C)[C@H]1C(=O)CO [desoximetasone] (10 µM) | 0.067 | 91% (inactive) |
| Cc1cccn2c(=O)c(/C=C(\C#N)c3nc4ccccc4s3)c(Oc3ccc(F)cc3)nc12 (10 µM) | 0.0128 | 102% (inactive) |
| CO/N=C1\CN(c2nc3c(cc2F)c(=O)c(C(=O)O)cn3C2CC2)CC1CN (centres undefined) [gemifloxacin] (10 µM) | 0.163 | 91.5% (inactive) |
| Cc1noc(NS(=O)(=O)c2cccc3c(N(C)C)cccc23)c1C (10 µM) | 0.115 | 95.5% (inactive) |
| CC(C)(NS(=O)(=O)c1ccc(Oc2ccc(F)cc2)cc1)C(=O)NO (10 µM) | 0.193 | 99% (inactive) |
| c1ccc2c(c1)CN1CCCC1=N2 [desoxypeganine] (10 µM) | 0.169 | 94.5% (inactive) |
| Nc1cc(C(F)(F)F)c(-c2cc(N3CCOCC3)nc(N3CCOCC3)n2)cn1 [buparlisib] (10 µM) | -0.0939 | 103% (inactive) |
| Nc1nc2c(cnn2CCc2ccccc2)c2nc(-c3ccco3)nn12 (10 µM) | -0.139 | 112% (inactive) |
| C[C@]12CCC(=O)C=C1CC[C@@H]1[C@@H]2CC[C@@]2(C)[C@H]1CC[C@]2(C)O [17-alpha-Methyltestosterone] (10 µM) | 0.0827 | 108% (inactive) |
| O=C1Nc2ccc(Cl)cc2[C@@](C#CC2CC2)(C(F)(F)F)O1 [efavirenz] (10 µM) | 0.0664 | 108% (inactive) |
| NS(=O)(=O)c1ccc(NC(=O)Nc2ccc(F)cc2)cc1 (10 µM) | 0.0694 | 108% (inactive) |
| CNC(=O)c1cccc(-c2ccc3c(N4CCOC[C@@H]4C)nc(N4CCOC[C@@H]4C)nc3n2)c1 (10 µM) | -0.219 | 108% (inactive) |
| O=C(O)CCc1c(C(=O)O)[nH]c2cc(Cl)cc(Cl)c12 (10 µM) | -0.0263 | 104% (inactive) |
| CCn1c(=O)[nH]c2ccccc21 (10 µM) | 0.182 | 92.5% (inactive) |
| C#C[C@]1(O)CC[C@H]2[C@@H]3CCc4cc(O)ccc4[C@H]3CC[C@@]21C (10 µM) | 0.128 | 102% (inactive) |
| O=C(NCCCN1CCC2(CC1)OCc1ccccc12)[C@H]1CCCN1Cc1ccccc1 (10 µM) | 0.505 | 63.5% (inactive) |
| C/C(=N\NC(=S)N1CCC1)c1ccccn1 (0.833333 µM) | 0.0268 | 114% (inactive) |
| CCOC(=O)[C@]12CC1/C(=N\O)c1ccccc1O2 (some centres undefined) (10 µM) | 0.224 | 90.5% (inactive) |
| CC#CCOC(=O)c1c(C)nc2sc3c(c2c1N)CCC(O)C3 (centres undefined) (10 µM) | 0.151 | 93% (inactive) |
| CCCCC/N=c1\ccn(Cc2ccccc2)c2ccccc12 (10 µM) | 0.0295 | 108% (inactive) |

| SMILES | morphology score [1] | SARS-CoV-2 infection rate [2] |
| --- | --- | --- |
| CCN1CCN(Cc2ccc(-c3cc4c(N[C@H](C)c5ccccc5)ncnc4[nH]3)cc2)CC1 (10 µM) | -0.144 | 124% (inactive) |
| O=C(O)c1ccccc1-c1ccc(C(F)(F)F)cc1 [xenalipin] (10 µM) | 0.0335 | 102% (inactive) |
| CC(C)(C)C(=O)CN1C(=O)[C@H](NC(=O)Nc2cccc(C(=O)O)c2)CN(C2CCCCC2)c2ccccc21 [nastorazepide] (10 µM) | -0.0136 | 104% (inactive) |
| CC(C)[C@H]1CC[C@H](C(=O)N[C@H](Cc2ccccc2)C(=O)O)CC1 [nateglinide] (10 µM) | 0.0232 | 94.5% (inactive) |
| Cn1c(=O)c2[nH]c(Br)nc2n(C)c1=O [pamabrom] (10 µM) | 0.0536 | 101% (inactive) |
| COc1cc(Br)c(Nc2nc(-c3c(C)nc4ncccn34)cs2)c(Br)c1 (10 µM) | -0.31 | 114% (inactive) |
| [NH-]c1c[n+](N2CCOCC2)no1 [linsidomine] (10 µM) | -0.0679 | 117% (inactive) |
| CNC(=N)NC(=O)Nc1c(C)cccc1C [lidamidine] (10 µM) | -0.327 | 118% (inactive) |
| CO[C@@]1(NC(=O)Cc2cccs2)C(=O)N2C(C(=O)O)=C(COC(N)=O)CS[C@@H]21 [cefoxitin] (10 µM) | 0.228 | 100% (inactive) |
| O=C(O)c1cc(-c2ccc(F)cc2F)ccc1O [diflunisal] (10 µM) | -0.15 | 110% (inactive) |
| CN1[C@@H]2CC[C@H]1C[C@@H](OC(c1ccc(F)cc1)c1ccc(F)cc1)C2 [3-alpha-bis-(4-fluorophenyl)-methoxytropane] (10 µM) | 0.266 | 73% (inactive) |
| C[C@@H]1CCN(C(=O)CC#N)C[C@@H]1N(C)c1ncnc2[nH]ccc12 (10 µM) | 0.281 | 106% (inactive) |
| COc1ccc(NC(=O)c2ccc(C(=N)N(C)C)cc2)c(C(=O)Nc2ccc(Cl)cn2)c1 [betrixaban] (10 µM) | 0.0893 | 91% (inactive) |
| CCOCC(O)COc1ccc(NC(=O)CC[S+](C)C)cc1 (centres undefined) [suplatast] (10 µM) | 0.0407 | 102% (inactive) |
| CCCCCC(O)CCCC(=O)O (centres undefined) (10 µM) | 0.00301 | 103% (inactive) |
| COc1cc2nc(N3CCN(C(=O)c4ccco4)CC3)nc(N)c2cc1OC [prazosin] (10 µM) | -0.0585 | 107% (inactive) |
| COc1cc(C[C@H]2C(=O)OC[C@@H]2Cc2ccc(OC)c(OC)c2)ccc1O [arctigenin] (10 µM) | 0.0564 | 108% (inactive) |
| Clc1ccccc1CNC[C@H]1CC[C@H](CNCc2ccccc2Cl)CC1 (10 µM) | 0.523 | 49% (active) |
| Cc1cc2c(s1)Nc1ccccc1N=C2N1CCN(C)CC1 [olanzapine] (10 µM) | -0.0599 | 108% (inactive) |
| CN1[C@@H]2C[C@@H](OC(=O)[C@H](CO)c3ccccc3)C[C@H]1[C@@H]1O[C@@H]12 (10 µM) | 0.141 | 97.5% (inactive) |
